Test results as given in PubChem BioAssay (EPA / NIEHS).
Activity calls are given as the source filed them. How the source made its calls: active means hit-call score of the fitted dose curve at least 0.9, where 1 is the maximum; inactive means score below 0.9.

Assay: ATG_DR4_LXR_CIS: Attagene CIS-FACTORIAL HepG2 Assay for human Liver X Receptor (LXR), DR4 submotif (AID 2282929)
Details: HepG2 Attagene DR4 cis-reporter, mRNA transcription; actives raise or lower the signal
Protocol: ATG_CIS is a cell-based, multiplexed-readout assay that uses HepG2, a human liver cell line, with measurements taken at 24 hours after chemical dosing in a 24-well plate.ATG_DR4_LXR_CIS is one of 52 assay component(s) measured or calculated from the ATG_CIS assay. It is designed to make measurements of mRNA induction, a form of inducible reporter, as detected with fluorescence intensity signals by Reverse transcription polymerase chain reaction (RT-PCR) and Capillary electrophoresis technology.Data from the assay component ATG_DR4_LXR_CIS was analyzed into 1 assay endpoint. This assay endpoint, ATG_DR4_LXR_CIS, was analyzed with bidirectional fitting relative to DMSO as the negative control and baseline of activity. Using a type of inducible reporter, measures of mRNA for gain or loss-of-signal activity can be used to understand the reporter gene at the transcription factor-level as they relate to the gene NR1H2 and NR1H3. Furthermore, this assay endpoint can be referred to as a primary readout, because this assay has produced multiple assay endpoints where this one serves a reporter gene function. To generalize the intended target to other relatable targets, this assay endpoint is annotated to the nuclear receptor intended target family, where the subfamily is non-steroidal.
Human liver HepG2 cells are transiently transfected with multiple reporter transcription units (MRTUs) in 6-well plates using FuGene 6 reagent (Roche; 3 ml FuGene/1 mg DNA). The MRTU constructs are regulated by a cis-regulating element (promoter). […] A major difference between the CIS and TRANS system is that in CIS activities of endogenous TFs are measured, whereas the TRANS assay evaluates changes in activities of exogenous, chimeric NR-Gal4 proteins. […] At the end of 24 hour incubation, total RNA was isolated using TriZol reagent (Invitrogen). The isolated RNA is then reverse-transcribed using oligo(dT) primer and Mo-MLV reverse transcriptase (Invitrogen) with DNAse I (Ambion) treatment for 30 min. The one-tenth of the produced cDNA was amplified by PCR using Taq DNA polymerase (Invitrogen) and two reporter sequence-specific primers. The PCR products were fluorescently labeled by primer extension with 6-arboxyfluorescein (6-FAM) 5'-labeled reporter sequence-specific primer (2 min at 95 C, 20 s at 68 C and 10 min at 72 C) and these products were digested with 5U of HpaI (New England Biolabs) for 2h at 37 C. The fragments were purified using Qiaquick PCR columns (Qiagen), analyzed on an ABI 3130xL genetic analyzer (Applied Biosystems) with peak positions identified by using a set of X-rhodamine (ROX)-labeled MapMarker1000 molecular weight standards (BioVentures). The raw capillary electrophoresis data was processed using Attagraph software (Attagene).

Row | SMILES | outcome | AC50
1 | CCCCOCC | inactive | –
2 | CC(C)c1ccccc1O | inactive | –
3 | CN(C)CCOC(C)(c1ccccc1)c1ccccn1 (stereo not given) | inactive | –
4 | CC1CC(O)CC(C)(C)C1 (stereo not given) | inactive | –
5 | CC(C)(C)c1ccc(C(=O)O)cc1 | inactive | –
6 | COc1cc(CCC(C)=O)ccc1O | inactive | –
7 | CCCCCCCCCCCC(=O)OCC(O)CO (stereo not given) | inactive | –
8 | Cc1ccc(S(N)(=O)=O)cc1 | inactive | –
9 | CCCCCCC(CO)CCCC (stereo not given) | inactive | –
10 | O=c1c(O)c(-c2ccc(O)cc2)oc2cc(O)cc(O)c12 | inactive | –
11 | CN(C)c1cccc(O)c1 | inactive | –
12 | O=C(Nc1ccc2c(O)c(N=Nc3ccc(N=Nc4ccc(S(=O)(=O)O)cc4)cc3)c(S(=O)(=O)O)cc2c1)c1ccccc1 | inactive | –
13 | CCCC[P+](CCCC)(CCCC)CCCC | inactive | –
14 | C[N+](C)(C)CCCCCC[N+](C)(C)C | inactive | –
15 | CCOC(=O)CC(C)O (stereo not given) | inactive | –
16 | CC(C)(N=C=O)c1cccc(C(C)(C)N=C=O)c1 | inactive | –
17 | Cc1c(OCC(F)(F)F)ccnc1CS(=O)c1nc2ccccc2[nH]1 (stereo not given) | – | 134 µM (active)
18 | CC(=O)Nc1ccc(C(=O)CCl)cc1 | – | 12.9 µM (active)
19 | Cc1cc(=O)oc2cc(N(C)C)ccc12 | inactive | –
20 | OCc1cccc(Oc2ccccc2)c1 | inactive | –

Row | SMILES | outcome | AC50
21 | c1ccc(CCc2ccccc2)cc1 | – | 161 µM (active)
22 | Nc1c(Cl)cc(Cl)cc1[N+](=O)[O-] | inactive | –
23 | O=C(O)c1cccnc1C(=O)O | inactive | –
24 | CCC(C)S (stereo not given) | inactive | –
25 | CCCCCCCC(=O)OCCCCCC | inactive | –
26 | O=P(O)(O)O | inactive | –
27 | CCN(CCN)c1cccc(C)c1 | inactive | –
28 | CCO/C=C1\N=C(c2ccccc2)OC1=O | inactive | –
29 | Nc1ccc2cc(S(=O)(=O)O)cc(O)c2c1N=Nc1ccccc1C(F)(F)F | inactive | –
30 | CC(C)CCOC(=O)c1ccccc1 | inactive | –
31 | Nc1c(S(=O)(=O)O)cc(Br)c2c1C(=O)c1ccccc1C2=O | inactive | –
32 | Cc1c(C2(c3cc(Br)c(O)c(Br)c3C)OS(=O)(=O)c3ccccc32)cc(Br)c(O)c1Br | inactive | –
33 | CCCCCCCCc1ccc(S(=O)(=O)O)cc1 | – | 42.1 µM (active)
34 | CC(C)(C)CC(C)(C)c1ccc(OCCOCC[N+](C)(C)Cc2ccccc2)cc1 | – | 8.35 µM (active)
35 | CC(C)=CCCC(C)CC(=O)O (stereo not given) | inactive | –
36 | CCc1cc(C(C)(C)C)c(O)c(C(C)(C)C)c1 | – | 23.2 µM (active)
37 | CC(=O)O[C@@H]1C[C@@H]2CC[C@@]1(C)C2(C)C | inactive | –
38 | CCCCCCCCCCCCCC(=O)OCC(O)CO (stereo not given) | inactive | –
39 | CCCCN(CCCC)C(=O)N(CCCC)CCCC | – | 27.9 µM (active)
40 | CCNCCO | inactive | –
